This is an account of results in PubChem BioAssay (NCI).

The nature of assay [1]: NCI Yeast Anticancer Drug Screen. Data for the rad50 strain (AID 155).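 Note: 0% = growth of vehicle-only cultures of the same strain.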 The settings on record: S. cerevisiae rad50 strain growth inhibition, active compounds read high. The essentials:
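DNA repair mutant yeast, compound exposure, growth read-out; inhibition is taken relative to vehicle.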

Assay [2] can be described thus: NCI Yeast Anticancer Drug Screen. Data for the mec2-1 strain (AID 157). Conditions: S. cerevisiae mec2-1 strain, active compounds read high. In short, it runs like this:
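Cells of the genetically defined mec2-1 yeast strain are incubated with test compound. Inhibition of growth is calculated against vehicle-treated controls.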

The nature of assay [3]: NCI Yeast Anticancer Drug Screen. Data for the sgs1 mgt1 strain (AID 161).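 Note: 0% = growth of cultures given vehicle only.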 Conditions: S. cerevisiae sgs1 mgt1 strain, active compounds read high. In short, it runs like this: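 Read-out: growth inhibition vs vehicle controls. Cells: mutant yeast strain deficient in DNA damage repair.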
Assay [4] can be described thus: NCI Yeast Anticancer Drug Screen. Data for the cln2 rad14 strain (AID 165).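 Note: 0% = growth equal to vehicle treated cultures.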 The settings on record: S. cerevisiae cln2 rad14 strain, active compounds read high. In short, it runs like this:
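The screen exposed genetically defined yeast (cln2 rad14) to test compounds and scored growth inhibition relative to vehicle-treated controls.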

Assay [5] can be described thus: NCI Yeast Anticancer Drug Screen. Data for the bub3 strain (AID 167). Conditions: S. cerevisiae bub3 mutant strain, active compounds read high. In short, it runs like this: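 In this screen, a yeast mutant lacking normal mitotic checkpoint function is challenged with compound. Relative growth versus vehicle gives the inhibition value.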
The nature of assay [6]: NCI Yeast Anticancer Drug Screen. Data for the mlh1 rad18 strain (AID 175). The settings on record: S. cerevisiae mlh1 rad18 strain growth inhibition, active compounds read high. The essentials:
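Compound-treated yeast growth, normalised to vehicle controls. Strain bears defined DNA repair mutations.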

Setting [7] is: at 5.0 µM (retest, dose inferred, filed as 0.5).
[8] abbreviates: at 50.0 µM (retest, dose inferred, filed as 5.0).

The structures appear in SMILES notation. This is part of a sample that, as a whole, favours compounds with a hit. Of some 79,000 tested, about 15% had one in any assay. Values without a mark were called inactive. Calls of active or inactive are those of the source. Cut-off read from the data, not from the text of the source: active = growth inhibition above about 70%; inactive = the rest.

As to `CC(C)N1C(=O)C=CC1=O`, the growth inhibition was 6% in assay [1] (setting [7]); 67% in assay [1] (setting [8]); 93.7% (active) in assay [1] (at 50.0 µM); 7% in assay [2] (setting [7]); 60% in assay [2] (setting [8]); 98.8% (active) in assay [2] (at 50.0 µM). Besides, the growth inhibition in assay [3] (setting [7]) is 7%; in assay [3] (setting [8]), 53%; in assay [3] (at 50.0 µM) it was 52.1%; in assay [4] (setting [7]) it was 2%; in assay [4] (setting [8]), 57%; in assay [4] (at 50.0 µM) it was 57%. In addition, the growth inhibition was 1% in assay [5] (setting [7]); 75% (active) in assay [5] (setting [8]); 46.6% in assay [5] (at 50.0 µM); 3% in assay [6] (setting [7]); 60% in assay [6] (setting [8]); 54% in assay [6] (at 50.0 µM).

On to `CC(=O)Nc1ccc2c(c1)C(=Nc1ccc(F)cc1)c1ccccc1-2`, for which the growth inhibition was 7% in assay [1] (setting [7]); 83% (active) in assay [1] (setting [8]); 54.1% in assay [1] (at 50.0 µM); 0% in assay [2] (setting [7]); 84% (active) in assay [2] (setting [8]); 4.35% in assay [2] (at 50.0 µM). In addition, the growth inhibition in assay [3] (setting [7]) was 2%; in assay [3] (setting [8]), 62%; in assay [3] (at 50.0 µM) it was 14.3%; in assay [4] (setting [7]), -1%; in assay [4] (setting [8]), 74% (active); in assay [4] (at 50.0 µM), 40.4%. Also, the growth inhibition was -4% in assay [5] (setting [7]); 47% in assay [5] (setting [8]); 45.4% in assay [5] (at 50.0 µM); 0% in assay [6] (setting [7]); 94% (active) in assay [6] (setting [8]); 50.7% in assay [6] (at 50.0 µM).

For the compound `O=C(CC(O)(C(F)(F)Cl)C(F)(F)Cl)CC(O)(C(F)(F)Cl)C(F)(F)Cl`, the growth inhibition is 94% (active) in assay [1] (setting [7]); 100% (active) in assay [1] (setting [8]); 99.1% (active) in assay [1] (at 50.0 µM); 97% (active) in assay [2] (setting [7]); 100% (active) in assay [2] (setting [8]); 99.5% (active) in assay [2] (at 50.0 µM). The growth inhibition was 93% (active) in assay [3] (setting [7]); 99% (active) in assay [3] (setting [8]); 99.5% (active) in assay [3] (at 50.0 µM); 95% (active) in assay [4] (setting [7]); 99% (active) in assay [4] (setting [8]); 99.3% (active) in assay [4] (at 50.0 µM). The growth inhibition is 91% (active) in assay [5] (setting [7]); 100% (active) in assay [5] (setting [8]); 99.6% (active) in assay [5] (at 50.0 µM); 97% (active) in assay [6] (setting [7]); 100% (active) in assay [6] (setting [8]); 99.2% (active) in assay [6] (at 50.0 µM).

On to `CCCCCCC(/C=C/c1ccccc1)=N\O`, for which the growth inhibition was 0% in assay [1] (setting [7]); 96% (active) in assay [1] (setting [8]); 98.8% (active) in assay [1] (at 50.0 µM); -1% in assay [2] (setting [7]); 96% (active) in assay [2] (setting [8]); 98.7% (active) in assay [2] (at 50.0 µM). Further, the growth inhibition is 6% in assay [3] (setting [7]); 96% (active) in assay [3] (setting [8]); 98.8% (active) in assay [3] (at 50.0 µM); -10% in assay [4] (setting [7]); 96% (active) in assay [4] (setting [8]); 98.2% (active) in assay [4] (at 50.0 µM). Besides, the growth inhibition was -2% in assay [5] (setting [7]); 94% (active) in assay [5] (setting [8]); 98.8% (active) in assay [5] (at 50.0 µM); 2% in assay [6] (setting [7]); 95% (active) in assay [6] (setting [8]); 99.2% (active) in assay [6] (at 50.0 µM).

Regarding `CCCCC(O)(c1ccccc1)C(O)(c1ccccc1)c1c(F)c(F)c(F)c(F)c1F` (stereo not given), the growth inhibition in assay [1] (setting [7]) was 17%; in assay [1] (setting [8]), 99% (active); in assay [1] (at 50.0 µM) it was 81.1% (active); in assay [2] (setting [7]), -3%; in assay [2] (setting [8]), 99% (active); in assay [2] (at 50.0 µM), 96.6% (active). The growth inhibition in assay [3] (setting [7]) was -5%; in assay [3] (setting [8]), 98% (active); in assay [3] (at 50.0 µM), 99% (active); in assay [4] (setting [7]), 1%; in assay [4] (setting [8]) it was 98% (active); in assay [4] (at 50.0 µM), 97.3% (active). The growth inhibition in assay [5] (setting [7]) was -8%; in assay [5] (setting [8]) it was 96% (active); in assay [5] (at 50.0 µM), 98.6% (active); in assay [6] (setting [7]) it was -4%; in assay [6] (setting [8]), 99% (active); in assay [6] (at 50.0 µM) it was 97.2% (active).

`CC(C)c1cccc(O)c1O`: the growth inhibition was 7% in assay [1] (setting [7]); 1% in assay [1] (setting [8]); 87.2% (active) in assay [1] (at 50.0 µM); -7% in assay [2] (setting [7]); 14% in assay [2] (setting [8]); 89.4% (active) in assay [2] (at 50.0 µM). The growth inhibition in assay [3] (setting [7]) was 9%; in assay [3] (setting [8]), 13%; in assay [3] (at 50.0 µM), 82.3% (active); in assay [4] (setting [7]), 23%; in assay [4] (setting [8]), 38%; in assay [4] (at 50.0 µM) it was 86.3% (active). In addition, the growth inhibition in assay [5] (setting [7]) was -1%; in assay [5] (setting [8]), 45%; in assay [5] (at 50.0 µM) it was 89.5% (active); in assay [6] (setting [7]), -1%; in assay [6] (setting [8]), 4%; in assay [6] (at 50.0 µM) it was 86.9% (active).

For the compound `N#CC1C(=O)NC(=O)C(C#N)C1c1c(Cl)cccc1Cl` (stereo not given), the growth inhibition in assay [1] (setting [7]) is 5%; in assay [1] (setting [8]) it was 72% (active); in assay [1] (at 50.0 µM), 96.2% (active); in assay [2] (setting [7]), 1%; in assay [2] (setting [8]) it was 55%; in assay [2] (at 50.0 µM) it was 92.5% (active). Besides, the growth inhibition in assay [3] (setting [7]) was 4%; in assay [3] (setting [8]) it was 91% (active); in assay [3] (at 50.0 µM) it was 94% (active); in assay [4] (setting [7]) it was 8%; in assay [4] (setting [8]), 28%; in assay [4] (at 50.0 µM) it was 48.1%. Also, the growth inhibition was -7% in assay [5] (setting [7]); 74% (active) in assay [5] (setting [8]); 91% (active) in assay [5] (at 50.0 µM); 1% in assay [6] (setting [7]); 93% (active) in assay [6] (setting [8]); 94.7% (active) in assay [6] (at 50.0 µM).

On to `CCOC(=O)CN1C(=O)S/C(=C/c2ccc([N+](=O)[O-])o2)C1=O`, for which the growth inhibition in assay [1] (setting [7]) was 9%; in assay [1] (setting [8]), 93% (active); in assay [1] (at 50.0 µM), 77.2% (active); in assay [2] (setting [7]), 3%; in assay [2] (setting [8]), 94% (active); in assay [2] (at 50.0 µM), 76% (active). Besides, the growth inhibition in assay [3] (setting [7]) was 12%; in assay [3] (setting [8]), 98% (active); in assay [3] (at 50.0 µM), 91.3% (active); in assay [4] (setting [7]), -3%; in assay [4] (setting [8]) it was 89% (active); in assay [4] (at 50.0 µM), 56.3%. For the same compound, the growth inhibition was 3% in assay [5] (setting [7]); 96% (active) in assay [5] (setting [8]); 86% (active) in assay [5] (at 50.0 µM); 21% in assay [6] (setting [7]); 96% (active) in assay [6] (setting [8]); 87.1% (active) in assay [6] (at 50.0 µM).

Take `OCCCC(Sc1ccccc1)c1ccccc1` (stereo not given): the growth inhibition in assay [1] (setting [7]) is -1%; in assay [1] (setting [8]) it was 25%; in assay [1] (at 50.0 µM), 46.4%; in assay [2] (setting [7]) it was -18%; in assay [2] (setting [8]), 13%; in assay [2] (at 50.0 µM) it was 78.5% (active). The growth inhibition was -15% in assay [3] (setting [7]); 23% in assay [3] (setting [8]); 67.2% in assay [3] (at 50.0 µM); -1% in assay [4] (setting [7]); -1% in assay [4] (setting [8]); 40.2% in assay [4] (at 50.0 µM). The growth inhibition in assay [5] (setting [7]) is -4%; in assay [5] (setting [8]), 3%; in assay [5] (at 50.0 µM), -0.25%; in assay [6] (setting [7]), 28%; in assay [6] (setting [8]) it was 23%; in assay [6] (at 50.0 µM), 52.2%.

Take `Oc1ccc(C2Oc3ccccc3C=C2c2ccccc2)cc1` (stereo not given): the growth inhibition in assay [1] (setting [7]) was 51%; in assay [1] (setting [8]), 98% (active); in assay [1] (at 50.0 µM), -10.4%; in assay [2] (setting [7]), 58%; in assay [2] (setting [8]), 99% (active); in assay [2] (at 50.0 µM) it was -25.8%. The growth inhibition is 61% in assay [3] (setting [7]); 99% (active) in assay [3] (setting [8]); -5.2% in assay [3] (at 50.0 µM); 15% in assay [4] (setting [7]); 99% (active) in assay [4] (setting [8]); -14.8% in assay [4] (at 50.0 µM). Also, the growth inhibition in assay [5] (setting [7]) is 13%; in assay [5] (setting [8]), 99% (active); in assay [5] (at 50.0 µM), -1.25%; in assay [6] (setting [7]), 81% (active); in assay [6] (setting [8]), 98% (active); in assay [6] (at 50.0 µM), -7.45%.
